Assays:
Assay in all cases: log2 ratio of Biotin-Ahx-Ub-VS probe labelling (fragment/DMSO); higher = less target engagement (more negative = stronger competition), active = hit call of the paper (q ≤ 0.05, log2 ratio ≤ -1)
Conditions in all cases: compound concentration: 200 uM; treatment time: 3 h
USP42 = biological target: T1, USP42 (UniProt Q9H9J4)
T1 sequence (whole entry): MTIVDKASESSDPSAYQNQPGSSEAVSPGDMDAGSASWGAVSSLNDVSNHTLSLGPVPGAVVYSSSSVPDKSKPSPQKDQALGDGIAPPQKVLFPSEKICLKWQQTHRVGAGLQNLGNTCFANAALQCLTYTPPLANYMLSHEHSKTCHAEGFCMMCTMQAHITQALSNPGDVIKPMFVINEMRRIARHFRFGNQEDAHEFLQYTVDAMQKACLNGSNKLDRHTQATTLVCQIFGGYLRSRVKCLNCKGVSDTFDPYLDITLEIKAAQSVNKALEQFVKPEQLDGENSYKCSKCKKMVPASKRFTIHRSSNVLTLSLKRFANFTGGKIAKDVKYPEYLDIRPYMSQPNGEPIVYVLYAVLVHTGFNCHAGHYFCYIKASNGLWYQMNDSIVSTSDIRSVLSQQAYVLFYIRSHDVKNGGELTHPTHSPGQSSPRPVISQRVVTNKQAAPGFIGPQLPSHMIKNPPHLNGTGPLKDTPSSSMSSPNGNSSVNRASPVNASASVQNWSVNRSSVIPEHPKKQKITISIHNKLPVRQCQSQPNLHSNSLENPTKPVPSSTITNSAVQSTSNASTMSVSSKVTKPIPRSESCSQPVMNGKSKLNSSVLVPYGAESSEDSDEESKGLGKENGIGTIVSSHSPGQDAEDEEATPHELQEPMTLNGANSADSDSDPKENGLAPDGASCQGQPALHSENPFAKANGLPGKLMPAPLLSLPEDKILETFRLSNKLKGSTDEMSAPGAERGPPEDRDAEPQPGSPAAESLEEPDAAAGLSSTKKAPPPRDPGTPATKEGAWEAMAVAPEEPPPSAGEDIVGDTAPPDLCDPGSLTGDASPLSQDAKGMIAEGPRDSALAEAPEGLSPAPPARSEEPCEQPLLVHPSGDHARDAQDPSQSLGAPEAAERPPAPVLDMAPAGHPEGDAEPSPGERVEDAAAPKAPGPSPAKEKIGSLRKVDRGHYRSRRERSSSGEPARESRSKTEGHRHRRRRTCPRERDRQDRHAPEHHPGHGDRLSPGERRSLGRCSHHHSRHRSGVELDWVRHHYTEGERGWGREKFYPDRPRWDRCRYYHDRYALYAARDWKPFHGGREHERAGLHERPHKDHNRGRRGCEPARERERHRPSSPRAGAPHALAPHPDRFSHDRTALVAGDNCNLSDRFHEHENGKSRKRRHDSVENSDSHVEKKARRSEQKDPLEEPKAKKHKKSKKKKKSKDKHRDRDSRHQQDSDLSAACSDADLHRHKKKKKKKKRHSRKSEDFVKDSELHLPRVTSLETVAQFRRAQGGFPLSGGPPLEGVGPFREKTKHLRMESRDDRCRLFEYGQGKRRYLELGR
How it was run: (§1)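 Labelled DUBs were enriched with NeutrAvidin, digested with LysC and trypsin, and run by diaPASEF LC-MS/MS. The labelling used Biotin-Ahx-Ub-VS at 0.5 µM final for 1 h on HEK293T lysate (495 µg per sample) previously treated in triplicate with fragment at 200 µM or vehicle for 3 h. Values are average log2 fragment/vehicle ratios by unpaired t-test on global-median-normalised Spectronaut quantities of proteins with ≥2 unique peptides.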

USP46 = USP46 (UniProt P62068)
How it was run: as §1

USP47 = biological target: T2, USP47 (UniProt Q96K76)
T2 sequence (whole entry): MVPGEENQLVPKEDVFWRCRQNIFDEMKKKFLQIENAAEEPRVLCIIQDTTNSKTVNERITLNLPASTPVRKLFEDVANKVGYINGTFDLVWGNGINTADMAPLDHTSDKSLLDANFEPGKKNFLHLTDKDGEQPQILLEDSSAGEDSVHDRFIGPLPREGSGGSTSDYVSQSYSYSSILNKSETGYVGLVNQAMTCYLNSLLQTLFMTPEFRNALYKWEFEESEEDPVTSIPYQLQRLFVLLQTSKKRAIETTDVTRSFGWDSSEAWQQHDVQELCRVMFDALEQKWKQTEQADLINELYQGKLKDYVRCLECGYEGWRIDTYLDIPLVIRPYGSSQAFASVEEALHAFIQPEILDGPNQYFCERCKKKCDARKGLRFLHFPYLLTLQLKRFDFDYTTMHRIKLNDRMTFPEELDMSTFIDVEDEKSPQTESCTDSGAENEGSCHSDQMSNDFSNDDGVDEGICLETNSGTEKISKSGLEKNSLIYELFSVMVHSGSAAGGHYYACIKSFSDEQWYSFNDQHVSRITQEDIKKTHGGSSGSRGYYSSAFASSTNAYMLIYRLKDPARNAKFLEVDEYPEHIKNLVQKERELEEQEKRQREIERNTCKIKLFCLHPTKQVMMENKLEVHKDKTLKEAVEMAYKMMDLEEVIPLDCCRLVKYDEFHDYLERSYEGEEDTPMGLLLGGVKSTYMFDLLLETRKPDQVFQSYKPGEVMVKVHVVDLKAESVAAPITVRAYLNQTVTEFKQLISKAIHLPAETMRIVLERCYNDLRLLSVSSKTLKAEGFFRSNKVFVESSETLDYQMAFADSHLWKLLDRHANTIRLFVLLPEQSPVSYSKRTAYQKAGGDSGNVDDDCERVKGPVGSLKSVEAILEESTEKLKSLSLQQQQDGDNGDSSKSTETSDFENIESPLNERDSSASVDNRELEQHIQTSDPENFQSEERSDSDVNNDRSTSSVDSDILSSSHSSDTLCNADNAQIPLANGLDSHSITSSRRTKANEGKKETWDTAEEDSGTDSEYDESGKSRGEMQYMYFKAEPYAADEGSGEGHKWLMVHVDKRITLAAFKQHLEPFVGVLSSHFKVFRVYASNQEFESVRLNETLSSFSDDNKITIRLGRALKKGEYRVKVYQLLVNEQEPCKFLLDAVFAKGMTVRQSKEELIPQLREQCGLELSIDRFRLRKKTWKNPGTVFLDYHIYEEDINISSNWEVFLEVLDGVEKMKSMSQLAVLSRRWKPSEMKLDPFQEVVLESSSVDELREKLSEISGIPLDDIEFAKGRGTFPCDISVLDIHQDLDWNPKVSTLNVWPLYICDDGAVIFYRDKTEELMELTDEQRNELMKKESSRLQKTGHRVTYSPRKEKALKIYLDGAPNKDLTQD
How it was run: as §1

USP48 = biological target: T3, USP48 (UniProt Q86UV5)
T3 sequence (whole entry): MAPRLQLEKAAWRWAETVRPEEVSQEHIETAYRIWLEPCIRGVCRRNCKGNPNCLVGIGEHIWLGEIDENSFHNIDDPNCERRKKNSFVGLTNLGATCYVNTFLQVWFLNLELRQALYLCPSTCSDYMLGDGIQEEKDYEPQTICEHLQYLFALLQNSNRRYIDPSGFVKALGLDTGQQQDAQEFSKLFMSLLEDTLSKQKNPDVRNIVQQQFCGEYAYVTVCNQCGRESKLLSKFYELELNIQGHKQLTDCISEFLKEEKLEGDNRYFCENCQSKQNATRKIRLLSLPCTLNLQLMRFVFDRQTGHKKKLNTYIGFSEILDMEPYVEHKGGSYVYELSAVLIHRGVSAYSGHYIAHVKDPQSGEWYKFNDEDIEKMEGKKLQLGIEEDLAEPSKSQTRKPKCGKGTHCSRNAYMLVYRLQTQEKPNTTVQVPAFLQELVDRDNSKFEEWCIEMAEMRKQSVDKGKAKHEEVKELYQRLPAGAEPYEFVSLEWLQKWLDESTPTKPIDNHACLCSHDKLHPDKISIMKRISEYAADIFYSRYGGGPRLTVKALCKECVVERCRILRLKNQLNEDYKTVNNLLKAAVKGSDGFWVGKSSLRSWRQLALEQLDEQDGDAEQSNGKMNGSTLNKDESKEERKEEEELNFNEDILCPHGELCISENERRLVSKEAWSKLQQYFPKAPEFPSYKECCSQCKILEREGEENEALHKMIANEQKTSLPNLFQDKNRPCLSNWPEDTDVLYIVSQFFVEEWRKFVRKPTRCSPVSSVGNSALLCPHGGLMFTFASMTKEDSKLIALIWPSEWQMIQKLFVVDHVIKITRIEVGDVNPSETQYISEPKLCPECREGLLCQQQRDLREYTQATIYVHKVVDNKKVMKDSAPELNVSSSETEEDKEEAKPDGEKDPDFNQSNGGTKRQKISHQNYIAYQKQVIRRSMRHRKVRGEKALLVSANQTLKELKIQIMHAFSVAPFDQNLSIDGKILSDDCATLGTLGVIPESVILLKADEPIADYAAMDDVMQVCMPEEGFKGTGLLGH
How it was run: as §1

USP5 = biological target: T4, USP5 (UniProt P45974)
T4 sequence (whole entry): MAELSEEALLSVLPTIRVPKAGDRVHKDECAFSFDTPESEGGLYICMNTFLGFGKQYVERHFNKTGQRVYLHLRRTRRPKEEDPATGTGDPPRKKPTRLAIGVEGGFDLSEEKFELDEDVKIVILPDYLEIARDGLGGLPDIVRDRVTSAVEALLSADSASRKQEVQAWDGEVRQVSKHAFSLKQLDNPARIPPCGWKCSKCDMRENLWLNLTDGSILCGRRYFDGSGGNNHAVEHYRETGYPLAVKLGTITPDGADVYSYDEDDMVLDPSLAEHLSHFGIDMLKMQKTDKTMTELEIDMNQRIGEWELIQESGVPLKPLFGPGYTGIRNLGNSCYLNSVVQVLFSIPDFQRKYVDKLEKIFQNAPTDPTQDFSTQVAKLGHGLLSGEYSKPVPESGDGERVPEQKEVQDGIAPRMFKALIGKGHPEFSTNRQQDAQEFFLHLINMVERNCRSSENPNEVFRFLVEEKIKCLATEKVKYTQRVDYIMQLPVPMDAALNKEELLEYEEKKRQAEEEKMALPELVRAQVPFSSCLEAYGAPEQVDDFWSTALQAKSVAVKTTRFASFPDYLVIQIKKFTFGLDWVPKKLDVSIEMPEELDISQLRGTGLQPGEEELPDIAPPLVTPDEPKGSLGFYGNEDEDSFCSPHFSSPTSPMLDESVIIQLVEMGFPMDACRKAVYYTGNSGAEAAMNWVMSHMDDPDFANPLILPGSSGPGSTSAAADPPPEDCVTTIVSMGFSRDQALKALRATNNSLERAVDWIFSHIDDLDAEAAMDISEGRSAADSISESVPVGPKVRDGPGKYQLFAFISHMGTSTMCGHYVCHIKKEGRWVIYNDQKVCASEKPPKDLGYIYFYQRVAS
How it was run: as §1

USP54 = USP54 (UniProt Q70EL1)
How it was run: as §1

USP7 = USP7 (UniProt Q93009)
How it was run: as §1

USP8 = biological target: T5, USP8 (UniProt P40818)
T5 sequence (whole entry): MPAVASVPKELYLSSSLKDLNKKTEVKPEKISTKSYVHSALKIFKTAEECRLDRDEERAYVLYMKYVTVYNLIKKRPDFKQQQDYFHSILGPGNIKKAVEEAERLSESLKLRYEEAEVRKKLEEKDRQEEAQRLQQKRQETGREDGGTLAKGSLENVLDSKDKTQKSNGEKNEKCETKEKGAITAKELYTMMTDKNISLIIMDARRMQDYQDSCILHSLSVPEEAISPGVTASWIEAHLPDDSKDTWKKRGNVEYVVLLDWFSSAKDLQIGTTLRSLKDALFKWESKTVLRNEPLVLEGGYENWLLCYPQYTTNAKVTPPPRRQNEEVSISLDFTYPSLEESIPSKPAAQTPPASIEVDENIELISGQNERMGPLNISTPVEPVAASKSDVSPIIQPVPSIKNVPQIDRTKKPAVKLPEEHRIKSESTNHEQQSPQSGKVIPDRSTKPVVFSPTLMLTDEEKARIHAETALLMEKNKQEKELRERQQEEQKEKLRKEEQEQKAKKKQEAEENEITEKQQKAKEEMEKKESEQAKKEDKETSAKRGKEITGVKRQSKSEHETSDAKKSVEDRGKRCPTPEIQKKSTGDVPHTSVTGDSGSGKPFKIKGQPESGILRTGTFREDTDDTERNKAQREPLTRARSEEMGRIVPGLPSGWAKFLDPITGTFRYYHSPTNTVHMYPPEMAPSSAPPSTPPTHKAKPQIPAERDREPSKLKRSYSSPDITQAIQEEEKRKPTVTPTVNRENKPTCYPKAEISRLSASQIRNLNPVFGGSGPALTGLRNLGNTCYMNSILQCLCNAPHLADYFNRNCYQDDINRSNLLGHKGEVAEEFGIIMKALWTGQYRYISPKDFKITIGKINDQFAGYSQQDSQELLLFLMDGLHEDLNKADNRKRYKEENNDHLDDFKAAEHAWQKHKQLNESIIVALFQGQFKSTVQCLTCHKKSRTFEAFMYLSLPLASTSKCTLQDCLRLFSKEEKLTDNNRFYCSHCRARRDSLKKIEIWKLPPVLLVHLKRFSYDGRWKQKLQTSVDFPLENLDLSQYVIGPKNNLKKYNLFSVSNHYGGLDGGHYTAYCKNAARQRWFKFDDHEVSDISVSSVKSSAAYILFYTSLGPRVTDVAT
How it was run: as §1

USP9X = USP9X (UniProt Q93008)
How it was run: as §1

UniProt O00487 = biological target: UniProt O00487
How it was run: as §1

Measured: log2 ratio of Biotin-Ahx-Ub-VS probe labelling

UniProt O00487, sequence (O00487 whole entry): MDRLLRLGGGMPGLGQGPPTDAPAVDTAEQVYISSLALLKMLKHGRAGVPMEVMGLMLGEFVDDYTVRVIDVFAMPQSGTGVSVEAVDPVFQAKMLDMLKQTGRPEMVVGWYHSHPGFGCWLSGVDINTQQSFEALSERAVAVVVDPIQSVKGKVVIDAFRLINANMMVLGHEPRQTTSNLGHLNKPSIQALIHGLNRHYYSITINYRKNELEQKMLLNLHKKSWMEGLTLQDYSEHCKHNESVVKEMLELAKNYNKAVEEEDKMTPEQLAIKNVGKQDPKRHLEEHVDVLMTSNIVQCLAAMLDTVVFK
USP54, sequence (Q70EL1 whole entry): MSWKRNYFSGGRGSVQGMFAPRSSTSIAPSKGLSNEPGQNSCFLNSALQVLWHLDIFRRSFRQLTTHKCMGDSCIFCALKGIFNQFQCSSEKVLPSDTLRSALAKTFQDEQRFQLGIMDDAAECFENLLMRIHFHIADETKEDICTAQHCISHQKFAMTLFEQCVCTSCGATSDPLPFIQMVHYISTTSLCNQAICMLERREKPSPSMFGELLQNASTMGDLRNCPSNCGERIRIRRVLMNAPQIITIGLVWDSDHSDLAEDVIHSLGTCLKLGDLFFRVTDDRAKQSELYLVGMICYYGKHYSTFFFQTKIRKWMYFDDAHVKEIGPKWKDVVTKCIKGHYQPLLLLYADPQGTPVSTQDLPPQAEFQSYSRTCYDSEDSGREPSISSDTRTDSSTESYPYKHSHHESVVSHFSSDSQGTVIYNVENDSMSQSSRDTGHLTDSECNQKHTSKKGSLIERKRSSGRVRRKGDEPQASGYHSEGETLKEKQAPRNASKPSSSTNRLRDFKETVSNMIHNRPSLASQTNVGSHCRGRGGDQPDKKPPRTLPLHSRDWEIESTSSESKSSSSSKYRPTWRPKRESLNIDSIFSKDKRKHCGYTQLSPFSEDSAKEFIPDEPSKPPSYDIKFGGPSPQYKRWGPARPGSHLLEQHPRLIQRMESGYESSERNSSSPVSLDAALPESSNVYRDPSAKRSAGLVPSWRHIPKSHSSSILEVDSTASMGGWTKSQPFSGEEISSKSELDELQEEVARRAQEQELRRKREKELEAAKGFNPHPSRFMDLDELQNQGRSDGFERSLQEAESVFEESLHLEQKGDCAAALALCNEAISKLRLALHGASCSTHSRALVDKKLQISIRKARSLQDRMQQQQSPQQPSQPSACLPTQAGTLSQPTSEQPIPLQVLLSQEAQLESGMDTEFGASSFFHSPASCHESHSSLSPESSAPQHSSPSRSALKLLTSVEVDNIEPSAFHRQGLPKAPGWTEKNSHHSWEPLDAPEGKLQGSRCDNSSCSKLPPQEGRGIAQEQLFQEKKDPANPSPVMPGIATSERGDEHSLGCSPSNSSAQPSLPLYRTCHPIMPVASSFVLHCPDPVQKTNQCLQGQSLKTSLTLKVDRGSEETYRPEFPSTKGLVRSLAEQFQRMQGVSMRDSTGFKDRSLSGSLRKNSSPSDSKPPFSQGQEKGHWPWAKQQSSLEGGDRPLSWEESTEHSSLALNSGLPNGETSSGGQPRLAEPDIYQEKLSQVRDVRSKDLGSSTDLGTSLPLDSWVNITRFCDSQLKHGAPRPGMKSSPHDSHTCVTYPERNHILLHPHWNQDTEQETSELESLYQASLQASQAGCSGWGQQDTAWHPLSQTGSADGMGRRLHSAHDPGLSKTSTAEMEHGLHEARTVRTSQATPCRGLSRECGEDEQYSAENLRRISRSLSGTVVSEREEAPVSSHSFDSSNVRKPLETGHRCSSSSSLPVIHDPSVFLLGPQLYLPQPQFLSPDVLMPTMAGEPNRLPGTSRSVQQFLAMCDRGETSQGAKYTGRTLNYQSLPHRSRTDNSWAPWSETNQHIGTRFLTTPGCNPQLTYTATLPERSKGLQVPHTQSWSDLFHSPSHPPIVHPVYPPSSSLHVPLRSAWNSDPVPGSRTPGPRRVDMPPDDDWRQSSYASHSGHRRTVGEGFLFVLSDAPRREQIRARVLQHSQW
USP7, sequence (Q93009 whole entry, looked up): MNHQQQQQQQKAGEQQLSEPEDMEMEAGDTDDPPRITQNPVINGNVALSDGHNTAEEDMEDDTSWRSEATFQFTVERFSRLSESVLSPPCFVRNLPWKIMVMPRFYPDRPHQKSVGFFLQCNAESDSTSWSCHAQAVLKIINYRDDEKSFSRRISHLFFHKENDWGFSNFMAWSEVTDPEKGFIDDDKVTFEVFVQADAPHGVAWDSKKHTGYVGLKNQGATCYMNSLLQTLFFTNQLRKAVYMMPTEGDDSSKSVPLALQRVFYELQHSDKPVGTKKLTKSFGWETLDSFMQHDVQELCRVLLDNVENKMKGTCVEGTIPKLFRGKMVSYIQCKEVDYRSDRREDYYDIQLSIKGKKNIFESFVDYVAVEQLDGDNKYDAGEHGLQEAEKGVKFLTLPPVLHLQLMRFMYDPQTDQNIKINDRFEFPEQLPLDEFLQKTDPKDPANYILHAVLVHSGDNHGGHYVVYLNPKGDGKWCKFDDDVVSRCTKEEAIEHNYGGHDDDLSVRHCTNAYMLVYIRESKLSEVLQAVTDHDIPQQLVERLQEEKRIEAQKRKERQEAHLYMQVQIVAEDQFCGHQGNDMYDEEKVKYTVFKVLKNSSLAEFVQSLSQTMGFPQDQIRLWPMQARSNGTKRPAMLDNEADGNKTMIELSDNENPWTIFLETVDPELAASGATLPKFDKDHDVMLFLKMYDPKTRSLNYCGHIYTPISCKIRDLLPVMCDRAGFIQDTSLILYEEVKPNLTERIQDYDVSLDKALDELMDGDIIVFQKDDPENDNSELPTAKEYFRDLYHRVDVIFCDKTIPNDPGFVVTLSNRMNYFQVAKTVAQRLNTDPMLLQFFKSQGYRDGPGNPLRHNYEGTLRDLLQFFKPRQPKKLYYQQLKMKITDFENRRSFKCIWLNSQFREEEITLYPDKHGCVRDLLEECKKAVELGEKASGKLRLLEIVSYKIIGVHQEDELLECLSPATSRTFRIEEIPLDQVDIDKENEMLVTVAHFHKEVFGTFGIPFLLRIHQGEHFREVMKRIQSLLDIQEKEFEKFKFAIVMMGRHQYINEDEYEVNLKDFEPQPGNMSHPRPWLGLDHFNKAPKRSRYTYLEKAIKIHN
USP46, sequence (P62068 whole entry): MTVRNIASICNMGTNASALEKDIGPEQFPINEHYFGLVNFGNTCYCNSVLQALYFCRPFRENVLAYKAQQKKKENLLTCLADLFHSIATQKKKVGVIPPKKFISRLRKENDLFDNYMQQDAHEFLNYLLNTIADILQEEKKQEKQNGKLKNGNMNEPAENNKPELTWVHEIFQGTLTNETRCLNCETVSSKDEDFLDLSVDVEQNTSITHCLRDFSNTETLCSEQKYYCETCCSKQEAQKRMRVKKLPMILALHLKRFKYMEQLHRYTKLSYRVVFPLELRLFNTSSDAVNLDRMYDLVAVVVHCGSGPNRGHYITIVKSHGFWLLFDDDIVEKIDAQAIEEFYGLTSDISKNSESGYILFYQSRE

O=C(CCl)Nc1ccc(N2CCCC2=O)cc1
inactive: USP42 -0.131 | USP46 0.132 | USP47 0.214 | USP48 -0.192 | USP5 -0.0866 | USP54 0.313 | USP7 -0.0242 | USP8 0.198 | USP9X 0.00968 | UniProt O00487 -0.0936
